From ChEMBL document CHEMBL2218924, “A broad activity screen in support of a chemogenomic map for kinase signalling research and drug discovery” (Biochem J, 2013) come the findings set out here.

Experiment [1] deals with T1, Protein kinase C zeta type (Homo sapiens) (UniProt Q05513).
T1 sequence (whole entry): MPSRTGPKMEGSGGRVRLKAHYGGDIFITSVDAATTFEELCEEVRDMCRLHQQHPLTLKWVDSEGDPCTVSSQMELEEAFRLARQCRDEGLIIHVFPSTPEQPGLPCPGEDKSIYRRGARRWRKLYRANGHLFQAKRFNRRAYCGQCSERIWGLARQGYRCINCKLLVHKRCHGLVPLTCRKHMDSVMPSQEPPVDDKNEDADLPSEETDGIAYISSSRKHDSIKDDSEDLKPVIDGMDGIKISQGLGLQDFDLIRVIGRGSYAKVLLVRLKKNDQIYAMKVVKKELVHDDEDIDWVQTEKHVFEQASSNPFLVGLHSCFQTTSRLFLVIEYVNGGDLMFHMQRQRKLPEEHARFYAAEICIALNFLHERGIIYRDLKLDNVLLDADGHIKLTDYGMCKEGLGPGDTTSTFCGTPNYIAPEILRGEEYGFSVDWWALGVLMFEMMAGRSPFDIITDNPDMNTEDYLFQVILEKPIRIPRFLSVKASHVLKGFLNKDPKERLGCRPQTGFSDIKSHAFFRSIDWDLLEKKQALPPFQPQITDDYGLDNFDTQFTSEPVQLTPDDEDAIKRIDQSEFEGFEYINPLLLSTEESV
The note with it: at 1 µM.

Experiment [2] has as its target T2, Mitogen-activated protein kinase kinase kinase 5 (Homo sapiens) (UniProt Q99683).
T2 sequence (whole entry): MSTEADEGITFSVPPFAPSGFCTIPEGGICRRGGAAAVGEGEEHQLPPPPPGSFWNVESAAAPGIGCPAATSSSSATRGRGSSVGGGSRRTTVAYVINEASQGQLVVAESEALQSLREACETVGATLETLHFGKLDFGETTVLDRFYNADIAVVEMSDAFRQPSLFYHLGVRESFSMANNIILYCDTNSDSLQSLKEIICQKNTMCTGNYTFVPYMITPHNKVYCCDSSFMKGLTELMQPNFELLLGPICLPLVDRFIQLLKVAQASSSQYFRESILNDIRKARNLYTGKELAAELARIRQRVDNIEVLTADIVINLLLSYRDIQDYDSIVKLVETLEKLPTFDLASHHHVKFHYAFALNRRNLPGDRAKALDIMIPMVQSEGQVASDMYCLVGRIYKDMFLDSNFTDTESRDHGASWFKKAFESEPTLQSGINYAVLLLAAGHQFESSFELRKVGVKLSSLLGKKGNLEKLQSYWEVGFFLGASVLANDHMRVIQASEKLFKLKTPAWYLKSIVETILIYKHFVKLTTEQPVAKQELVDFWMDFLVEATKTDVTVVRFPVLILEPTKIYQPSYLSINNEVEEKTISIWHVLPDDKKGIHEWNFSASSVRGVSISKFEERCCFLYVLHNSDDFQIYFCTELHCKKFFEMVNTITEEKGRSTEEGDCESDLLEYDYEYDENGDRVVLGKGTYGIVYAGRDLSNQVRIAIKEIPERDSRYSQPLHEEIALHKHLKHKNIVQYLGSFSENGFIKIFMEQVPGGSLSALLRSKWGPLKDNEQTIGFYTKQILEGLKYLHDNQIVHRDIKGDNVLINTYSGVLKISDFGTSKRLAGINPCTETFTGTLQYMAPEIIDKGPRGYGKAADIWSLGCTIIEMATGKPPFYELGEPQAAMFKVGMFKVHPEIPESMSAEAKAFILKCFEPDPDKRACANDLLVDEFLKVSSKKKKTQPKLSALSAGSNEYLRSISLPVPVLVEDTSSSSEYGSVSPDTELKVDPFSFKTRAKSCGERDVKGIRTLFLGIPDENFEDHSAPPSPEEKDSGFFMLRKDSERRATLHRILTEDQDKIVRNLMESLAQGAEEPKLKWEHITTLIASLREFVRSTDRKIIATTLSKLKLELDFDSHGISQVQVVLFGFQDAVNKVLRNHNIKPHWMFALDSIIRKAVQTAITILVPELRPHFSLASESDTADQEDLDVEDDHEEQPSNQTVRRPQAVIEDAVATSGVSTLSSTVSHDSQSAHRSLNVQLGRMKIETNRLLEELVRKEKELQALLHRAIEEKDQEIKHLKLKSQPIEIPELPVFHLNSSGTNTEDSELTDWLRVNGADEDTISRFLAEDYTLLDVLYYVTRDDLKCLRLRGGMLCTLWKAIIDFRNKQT
The settings on record: at 10 µM.

For experiment [3], the target named is Tyrosine-protein kinase ABL1 (Homo sapiens) (UniProt P00519). The note with it: at 1 µM.
Tyrosine-protein kinase ABL1 (Homo sapiens), sequence (P00519 whole entry): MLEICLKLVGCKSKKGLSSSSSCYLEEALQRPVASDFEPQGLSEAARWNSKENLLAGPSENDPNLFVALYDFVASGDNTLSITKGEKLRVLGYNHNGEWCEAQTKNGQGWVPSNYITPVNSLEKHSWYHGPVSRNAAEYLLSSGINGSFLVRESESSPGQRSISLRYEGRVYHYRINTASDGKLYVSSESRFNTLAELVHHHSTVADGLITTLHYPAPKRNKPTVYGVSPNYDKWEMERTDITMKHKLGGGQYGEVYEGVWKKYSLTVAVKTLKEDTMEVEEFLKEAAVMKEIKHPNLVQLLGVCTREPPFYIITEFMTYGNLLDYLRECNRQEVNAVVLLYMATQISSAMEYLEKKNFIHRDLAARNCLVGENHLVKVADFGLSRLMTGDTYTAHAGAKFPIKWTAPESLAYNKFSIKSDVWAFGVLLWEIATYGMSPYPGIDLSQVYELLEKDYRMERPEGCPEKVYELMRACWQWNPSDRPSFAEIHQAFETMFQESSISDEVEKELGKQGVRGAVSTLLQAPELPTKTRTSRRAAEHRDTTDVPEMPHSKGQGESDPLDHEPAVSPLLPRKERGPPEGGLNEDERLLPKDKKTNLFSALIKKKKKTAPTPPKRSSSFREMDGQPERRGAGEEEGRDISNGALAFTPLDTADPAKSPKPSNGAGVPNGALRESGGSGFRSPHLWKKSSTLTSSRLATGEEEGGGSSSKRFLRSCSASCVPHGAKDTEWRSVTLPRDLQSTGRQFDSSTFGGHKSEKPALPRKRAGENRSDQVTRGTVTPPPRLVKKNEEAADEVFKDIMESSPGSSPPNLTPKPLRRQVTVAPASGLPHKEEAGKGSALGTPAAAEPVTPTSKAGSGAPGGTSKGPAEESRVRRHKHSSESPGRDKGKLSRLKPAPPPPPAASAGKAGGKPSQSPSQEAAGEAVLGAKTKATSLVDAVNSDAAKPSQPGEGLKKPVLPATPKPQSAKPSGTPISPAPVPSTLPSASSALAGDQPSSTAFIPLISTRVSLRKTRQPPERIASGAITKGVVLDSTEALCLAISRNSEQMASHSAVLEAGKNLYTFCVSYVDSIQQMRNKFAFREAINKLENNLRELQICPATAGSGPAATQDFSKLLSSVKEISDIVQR
Experiment [4] has the same target. The settings on record: at 10 µM.
In experiment [5] the target is Tyrosine-protein kinase ABL2 (Homo sapiens) (UniProt P42684). The settings on record: at 1 µM.
Tyrosine-protein kinase ABL2 (Homo sapiens), sequence (P42684 whole entry): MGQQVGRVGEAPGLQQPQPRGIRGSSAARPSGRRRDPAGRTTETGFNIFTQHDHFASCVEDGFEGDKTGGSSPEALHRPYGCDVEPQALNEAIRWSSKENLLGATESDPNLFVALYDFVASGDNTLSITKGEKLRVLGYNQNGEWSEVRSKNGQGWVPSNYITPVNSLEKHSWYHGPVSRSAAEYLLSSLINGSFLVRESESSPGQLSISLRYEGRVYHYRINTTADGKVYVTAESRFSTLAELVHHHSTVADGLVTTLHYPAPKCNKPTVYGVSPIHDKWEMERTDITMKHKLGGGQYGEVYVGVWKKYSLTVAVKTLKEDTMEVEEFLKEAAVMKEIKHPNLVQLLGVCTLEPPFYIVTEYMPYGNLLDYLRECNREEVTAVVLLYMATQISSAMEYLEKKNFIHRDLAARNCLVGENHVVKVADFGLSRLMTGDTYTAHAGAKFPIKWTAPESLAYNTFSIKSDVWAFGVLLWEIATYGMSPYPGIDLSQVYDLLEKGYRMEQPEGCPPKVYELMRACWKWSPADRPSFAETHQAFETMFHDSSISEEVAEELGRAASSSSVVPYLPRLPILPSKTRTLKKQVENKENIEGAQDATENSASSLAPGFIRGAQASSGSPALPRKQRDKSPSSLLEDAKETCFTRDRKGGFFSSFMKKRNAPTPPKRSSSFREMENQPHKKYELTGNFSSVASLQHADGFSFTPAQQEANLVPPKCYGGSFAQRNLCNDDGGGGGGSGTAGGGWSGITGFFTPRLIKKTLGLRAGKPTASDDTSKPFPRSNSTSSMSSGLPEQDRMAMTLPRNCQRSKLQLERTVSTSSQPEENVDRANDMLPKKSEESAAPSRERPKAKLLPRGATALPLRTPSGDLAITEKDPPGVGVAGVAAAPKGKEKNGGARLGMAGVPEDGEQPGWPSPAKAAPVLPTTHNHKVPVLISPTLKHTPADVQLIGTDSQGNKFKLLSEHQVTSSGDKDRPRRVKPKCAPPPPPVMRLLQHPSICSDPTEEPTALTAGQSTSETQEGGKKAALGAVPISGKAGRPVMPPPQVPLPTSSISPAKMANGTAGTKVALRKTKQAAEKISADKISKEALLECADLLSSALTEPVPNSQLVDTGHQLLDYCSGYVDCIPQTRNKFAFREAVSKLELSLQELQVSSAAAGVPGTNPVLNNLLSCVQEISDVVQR
Experiment [6] has the same target. The settings on record: at 10 µM.
In experiment [7] the target is T3, Aurora kinase A (Homo sapiens) (UniProt O14965).
T3 sequence (whole entry): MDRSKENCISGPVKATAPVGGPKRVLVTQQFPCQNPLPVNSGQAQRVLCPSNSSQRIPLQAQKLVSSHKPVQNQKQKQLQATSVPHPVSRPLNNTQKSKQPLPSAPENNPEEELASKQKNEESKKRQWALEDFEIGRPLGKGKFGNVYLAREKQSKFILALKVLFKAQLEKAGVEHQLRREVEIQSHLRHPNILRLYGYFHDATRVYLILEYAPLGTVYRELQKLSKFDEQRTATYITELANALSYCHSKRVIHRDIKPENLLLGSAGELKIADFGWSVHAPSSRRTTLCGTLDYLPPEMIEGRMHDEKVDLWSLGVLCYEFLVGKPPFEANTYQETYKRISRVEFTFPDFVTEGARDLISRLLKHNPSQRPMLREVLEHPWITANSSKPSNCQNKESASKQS
The settings on record: at 1 µM.

Experiment [8] concerns the target T3, Aurora kinase A (Homo sapiens). The note with it: at 10 µM.
The target of experiment [9] is Aurora kinase B (Homo sapiens) (UniProt Q96GD4). The note with it: at 1 µM.
Aurora kinase B (Homo sapiens), sequence (Q96GD4 whole entry): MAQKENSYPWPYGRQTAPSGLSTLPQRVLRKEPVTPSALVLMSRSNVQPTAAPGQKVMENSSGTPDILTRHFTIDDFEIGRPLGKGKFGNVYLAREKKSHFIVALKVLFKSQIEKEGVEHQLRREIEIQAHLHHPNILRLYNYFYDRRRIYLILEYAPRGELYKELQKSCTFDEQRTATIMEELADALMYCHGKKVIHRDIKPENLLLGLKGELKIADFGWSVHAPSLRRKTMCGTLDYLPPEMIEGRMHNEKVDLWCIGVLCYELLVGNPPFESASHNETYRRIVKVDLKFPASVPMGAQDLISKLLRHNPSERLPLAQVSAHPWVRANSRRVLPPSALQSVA
Experiment [10] has the same target. The note with it: at 10 µM.
In experiment [11] the target is T4, Aurora kinase C (Homo sapiens) (UniProt Q9UQB9).
T4 sequence (whole entry): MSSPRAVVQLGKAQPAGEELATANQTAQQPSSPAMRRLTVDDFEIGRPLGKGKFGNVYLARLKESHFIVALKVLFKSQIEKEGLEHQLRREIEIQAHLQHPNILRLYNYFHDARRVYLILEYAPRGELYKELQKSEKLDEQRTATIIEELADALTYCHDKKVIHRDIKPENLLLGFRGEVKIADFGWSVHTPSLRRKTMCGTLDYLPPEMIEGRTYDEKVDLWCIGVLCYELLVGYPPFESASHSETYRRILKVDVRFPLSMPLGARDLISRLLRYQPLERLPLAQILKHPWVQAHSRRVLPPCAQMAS
The settings on record: at 1 µM.

Experiment [12] concerns the target T4, Aurora kinase C (Homo sapiens). The settings on record: at 10 µM.
In experiment [13] the target is Tyrosine-protein kinase receptor UFO (Homo sapiens) (UniProt P30530). The settings on record: at 1 µM.
Tyrosine-protein kinase receptor UFO (Homo sapiens), sequence (P30530 whole entry): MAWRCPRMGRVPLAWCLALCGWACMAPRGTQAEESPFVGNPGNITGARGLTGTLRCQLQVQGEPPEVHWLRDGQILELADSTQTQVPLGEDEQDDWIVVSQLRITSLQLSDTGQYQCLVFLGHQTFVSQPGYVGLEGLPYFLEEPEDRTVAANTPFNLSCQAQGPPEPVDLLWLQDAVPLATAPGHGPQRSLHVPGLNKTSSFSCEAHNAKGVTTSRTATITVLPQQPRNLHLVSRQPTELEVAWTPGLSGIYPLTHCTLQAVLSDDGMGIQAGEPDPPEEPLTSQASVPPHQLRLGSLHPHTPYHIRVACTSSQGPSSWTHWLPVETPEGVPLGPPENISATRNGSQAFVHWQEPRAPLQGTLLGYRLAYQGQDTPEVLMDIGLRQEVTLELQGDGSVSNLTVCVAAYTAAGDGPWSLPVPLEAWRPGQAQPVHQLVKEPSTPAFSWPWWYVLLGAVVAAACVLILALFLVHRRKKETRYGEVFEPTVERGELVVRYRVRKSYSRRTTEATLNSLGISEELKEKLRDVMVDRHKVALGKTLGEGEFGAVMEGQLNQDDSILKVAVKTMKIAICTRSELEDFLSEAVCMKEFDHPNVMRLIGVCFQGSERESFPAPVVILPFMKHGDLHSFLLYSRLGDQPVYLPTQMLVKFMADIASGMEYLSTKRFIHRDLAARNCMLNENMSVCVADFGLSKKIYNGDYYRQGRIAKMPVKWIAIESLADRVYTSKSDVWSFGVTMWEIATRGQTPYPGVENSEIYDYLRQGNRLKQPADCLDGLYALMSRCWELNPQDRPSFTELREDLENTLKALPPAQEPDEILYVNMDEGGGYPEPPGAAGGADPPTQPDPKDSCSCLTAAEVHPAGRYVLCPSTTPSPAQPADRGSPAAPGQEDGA
Experiment [14] shares this target. The settings on record: at 10 µM.
Experiment [15] has as its target Protein-tyrosine kinase 6 (Homo sapiens) (UniProt Q13882). The note with it: at 1 µM.
The target is the same in experiment [16]. The note with it: at 10 µM.
For experiment [17], the target named is Tyrosine-protein kinase BTK (Homo sapiens) (UniProt Q06187). The note with it: at 1 µM.
Tyrosine-protein kinase BTK (Homo sapiens), sequence (Q06187 whole entry): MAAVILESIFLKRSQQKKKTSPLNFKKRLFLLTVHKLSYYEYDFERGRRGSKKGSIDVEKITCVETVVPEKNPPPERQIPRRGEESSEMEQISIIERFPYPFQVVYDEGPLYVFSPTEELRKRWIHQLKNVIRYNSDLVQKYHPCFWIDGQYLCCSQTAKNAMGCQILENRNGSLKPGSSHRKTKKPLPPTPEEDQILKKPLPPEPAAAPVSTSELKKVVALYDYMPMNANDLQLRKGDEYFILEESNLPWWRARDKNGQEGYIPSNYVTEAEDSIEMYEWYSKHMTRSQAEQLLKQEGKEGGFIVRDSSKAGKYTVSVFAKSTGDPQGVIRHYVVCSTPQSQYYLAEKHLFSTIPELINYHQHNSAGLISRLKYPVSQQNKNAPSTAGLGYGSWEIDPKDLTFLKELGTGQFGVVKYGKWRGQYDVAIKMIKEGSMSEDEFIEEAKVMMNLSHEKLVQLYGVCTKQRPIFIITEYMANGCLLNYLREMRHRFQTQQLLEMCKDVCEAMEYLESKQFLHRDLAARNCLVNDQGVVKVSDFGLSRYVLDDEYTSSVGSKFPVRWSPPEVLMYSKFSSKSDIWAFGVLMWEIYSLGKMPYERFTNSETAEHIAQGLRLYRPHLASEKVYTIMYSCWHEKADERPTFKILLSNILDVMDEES
The target is the same in experiment [18]. The settings on record: at 10 µM.
The target in experiment [19] is Tyrosine-protein kinase Blk (Homo sapiens) (UniProt P51451). The note with it: at 1 µM.
The target is the same in experiment [20]. The settings on record: at 10 µM.

Structures are written as SMILES.

Protein-tyrosine kinase 6 (Homo sapiens), sequence (Q13882 whole entry, looked up): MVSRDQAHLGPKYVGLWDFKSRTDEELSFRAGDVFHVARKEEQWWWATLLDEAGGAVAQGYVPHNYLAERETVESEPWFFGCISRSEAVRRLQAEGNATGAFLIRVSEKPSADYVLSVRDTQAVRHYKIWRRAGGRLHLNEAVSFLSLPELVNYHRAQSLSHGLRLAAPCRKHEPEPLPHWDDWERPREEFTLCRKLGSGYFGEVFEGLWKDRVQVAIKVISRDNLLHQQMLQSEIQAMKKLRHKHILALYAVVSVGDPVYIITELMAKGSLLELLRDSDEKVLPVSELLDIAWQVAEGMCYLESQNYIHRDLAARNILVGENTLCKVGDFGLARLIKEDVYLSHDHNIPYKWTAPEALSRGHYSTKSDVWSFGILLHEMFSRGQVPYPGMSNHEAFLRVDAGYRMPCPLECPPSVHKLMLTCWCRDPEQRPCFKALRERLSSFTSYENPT

For the compound `Cc1ccc(NC2=CC(=O)c3sc(C)nc3C2=O)cc1`, the residual activity in [1] is 100% (inactive); in [2] it was 116%; in [3], 99%; in experiment [4], 82%; in [5], 122%; in experiment [6], 91%. Further, the residual activity in experiment [7] is 116%; in experiment [8], 96%; in [9], 104%; in experiment [10], 68%; in experiment [11], 85%; in experiment [12], 85%. In addition, the residual activity in experiment [13] was determined as 103%; in experiment [14], 112%; in [15] it was 111%; in experiment [16] it was 108%; in experiment [17], 93%; in experiment [18], 86%. For the same compound, the values for the residual activity in experiment [19] and in experiment [20] were 112% and 96%, respectively.

As to `Cc1nc(-c2ccccc2)c(-c2ccncc2)o1`, the residual activity in experiment [1] is 113% (inactive); in [2], 85%; in experiment [3] it was 26%; in experiment [4], 33%; in [5], 62%; in [6], 45%. For the same compound, the residual activity in [7] was determined as 122%; in experiment [8], 86%; in experiment [9], 44%; in experiment [10] it was 25%; in experiment [11] it was 93%; in experiment [12], 81%. Also, the residual activity was 112% in [13]; 79% in [14]; 59% in experiment [15]; 43% in experiment [16]; 91% in experiment [17]; 83% in [18]. Moreover, the residual activity in experiment [19] came to 95%; in experiment [20], 80%.

As for `COc1cc2ncc(-c3ccccc3)nc2cc1OC`, the residual activity is 77% in experiment [2]; 96% in experiment [3]; 83% in experiment [4]; 99% in experiment [5]; 84% in experiment [6]; 83% in experiment [7]. The residual activity in experiment [8] is 98%; in experiment [9], 83%; in experiment [10], 50%; in experiment [13], 96%; in experiment [14], 84%.

Regarding `O=C(Nc1cccc(Nc2nccc(Nc3cccc(C(F)(F)F)c3)n2)c1)C1CC1`, the residual activity is 98% (inactive) in [1]; 90% in experiment [2]; 68% in experiment [3]; 76% in [4]; 46% in experiment [5]; 44% in [6]. Further, the residual activity in experiment [9] is 1%; in experiment [10] it was 2%; in experiment [11], 69%; in experiment [12], 62%; in experiment [13] it was 79%; in [14], 81%. The residual activity in experiment [15] was 40%; in experiment [16] it was 46%; in experiment [17] it was 53%; in [18], 6%; in [19], 77%; in [20], 57%.

Take `O=C1Nc2ccccc2/C1=C1/Nc2ccccc2/C1=N\OCCC(O)CO` (stereo unspecified): the residual activity in experiment [1] is 95% (inactive); in experiment [2], 29%; in experiment [3], 61%; in experiment [4], 43%; in experiment [5], 45%; in [6], 18%. Further, the residual activity in experiment [7] was 7%; in experiment [8], 3%; in experiment [9], -1%; in experiment [10], -1%; in [11] it was 43%; in experiment [12], 30%. In addition, the residual activity in experiment [13] is 12%; in experiment [14], 5%; in experiment [15], 56%; in [16] it was 53%; in experiment [17], 12%; in experiment [18] it was -2%. The values for the residual activity in experiment [19] and in [20] were 4% and 0%, respectively.

On to `N#CCCc1ccc2c(c1)-c1[nH]c3ccc([N+](=O)[O-])cc3c1CC(=O)N2`, for which the residual activity was 69% (inactive) in [1]; 31% in experiment [3]; 13% in [4]; 48% in [5]; 17% in experiment [6]; 61% in experiment [7]. Moreover, the residual activity came out at 37% in experiment [8]; 8% in experiment [9]; 1% in [10]; 63% in experiment [11]; 22% in experiment [12]; 57% in [13]. In addition, the residual activity worked out at 35% in [14]; 79% in experiment [17]; 66% in experiment [18]; 24% in experiment [19]; 11% in [20].

Turning to `O=[N+]([O-])c1ccc(-c2nc(-c3ccc(F)cc3)c(-c3ccncc3)[nH]2)cc1`, the residual activity was 113% (inactive) in experiment [1]; 100% in experiment [2]; 95% in [3]; 95% in experiment [4]; 82% in [5]; 46% in [6]. Also, the residual activity turned out to be 103% in experiment [7]; 109% in experiment [8]; 114% in [9]; 90% in [10]; 107% in experiment [11]; 92% in experiment [12]. Further, the residual activity in experiment [13] was 120%; in experiment [14], 106%; in experiment [15], 36%; in experiment [16], 31%; in [17], 91%; in experiment [18] it was 56%. Besides, the residual activity in experiment [19] amounted to 110%; in experiment [20] it was 98%.
